# Reference: PubChem BioAssay AID1159580 (chemical genetic matrix, 2015)
# Hit rate of the full screen: of about 5,500 compounds, about 2,000 (36%) were called active. Inconclusive results (about 18%) are left out. The list shows a part of the results. A number with no mark means an inactive call. No stated cut-off is given here; in the data, active means normalized growth mostly below about 0.91 (no sharp cut-off); inconclusive means no clear call, values can overlap the other calls; inactive means mostly above about 0.92.
# Assay: chemical genetic growth profiling, strain panel (AID 1159580);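 further: tested at 20 µM; growth read once vehicle control cultures reached saturation at 30 °C; 1 = growth at the plate median or of vehicle wells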
# Settings: S. cerevisiae deletion strains, growth OD
# [1] = locus YHR030C, strain SLT2, stronger effect = lower value
# [2] = locus YJL095W, strain BCK1, stronger effect = lower value
smiles,measurement,setting,value
Cc1cc(=O)c2c(O)cc(O)c(C)c2o1,normalized growth,"locus YAL021C, strain ccr4, stronger effect = lower value",0.976
same,normalized growth,"locus YAL026C, strain drs2, stronger effect = lower value",0.926
same,normalized growth,"locus YAL030W, strain snc1, stronger effect = lower value",0.954
same,normalized growth,"locus YBL061C, strain skt5, stronger effect = lower value",0.951
same,normalized growth,"locus YBR009C, strain hhf1, stronger effect = lower value",0.953
same,normalized growth,"locus YBR021W, strain FUR4, stronger effect = lower value",0.995
same,normalized growth,"locus YBR023C, strain chs3, stronger effect = lower value",0.936
same,normalized growth,"locus YBR171W, strain sec66, stronger effect = lower value",0.921
same,normalized growth,"locus YBR229C, strain ROT2, stronger effect = lower value",0.987
same,normalized growth,"locus YBR231C, strain swc5, stronger effect = lower value",0.924
same,normalized growth,"locus YBR279W, strain paf1, stronger effect = lower value",0.946
same,normalized growth,"locus YCL011C, strain gbp2, stronger effect = lower value",0.951
same,normalized growth,"locus YCL016C, strain dcc1, stronger effect = lower value",0.937
same,normalized growth,"locus YCL029C, strain bik1, stronger effect = lower value",0.994
same,normalized growth,"locus YCL061C, strain MRC1, stronger effect = lower value",0.938
same,normalized growth,"locus YCL069W, strain vba3, stronger effect = lower value",0.982
same,normalized growth,"locus YCR088W, strain abp1, stronger effect = lower value",0.965
same,normalized growth,"locus YDL005C, strain med2, stronger effect = lower value",0.963
same,normalized growth,"locus YDL035C, strain GPR1, stronger effect = lower value",1.02
same,normalized growth,"locus YDL040C, strain nat1, stronger effect = lower value",0.979
same,normalized growth,"locus YDL074C, strain BRE1, stronger effect = lower value",1.02
same,normalized growth,"locus YDL101C, strain DUN1, stronger effect = lower value",0.975
same,normalized growth,"locus YDL134C, strain PPH21, stronger effect = lower value",0.996
same,normalized growth,"locus YDL185W, strain tfp1, stronger effect = lower value",0.962
same,normalized growth,"locus YDL192W, strain arf1, stronger effect = lower value",0.988
same,normalized growth,"locus YDR001C, strain nth1, stronger effect = lower value",0.959
same,normalized growth,"locus YDR069C, strain doa4, stronger effect = lower value",0.962
same,normalized growth,"locus YDR101C, strain arx1, stronger effect = lower value",1.01
same,normalized growth,"locus YDR137W, strain rgp1, stronger effect = lower value",0.504 (active)
same,normalized growth,"locus YDR159W, strain sac3, stronger effect = lower value",0.907
same,normalized growth,"locus YDR162C, strain NBP2, stronger effect = lower value",1.03
same,normalized growth,"locus YDR195W, strain ref2",1.34 [resistant] (active)
same,normalized growth,"locus YDR297W, strain sur2, stronger effect = lower value",0.966
same,normalized growth,"locus YDR318W, strain mcm21, stronger effect = lower value",0.988
same,normalized growth,"locus YDR334W, strain swr1, stronger effect = lower value",0.951
same,normalized growth,"locus YDR335W, strain msn5, stronger effect = lower value",0.897 (active)
same,normalized growth,"locus YDR388W, stronger effect = lower value",0.98
same,normalized growth,"locus YDR392W, strain spt3, stronger effect = lower value",0.753
same,normalized growth,"locus YDR502C, strain sam2, stronger effect = lower value",0.977
same,normalized growth,"locus YEL003W, strain gim4, stronger effect = lower value",0.95
same,normalized growth,"locus YEL037C, strain rad23, stronger effect = lower value",0.961
same,normalized growth,"locus YEL061C, strain CIN8 (second series), stronger effect = lower value",0.943
same,normalized growth,"locus YEL061C, strain CIN8, stronger effect = lower value",0.993
same,normalized growth,"locus YER015W, strain faa2, stronger effect = lower value",0.95
same,normalized growth,"locus YER016W, strain bim1, stronger effect = lower value",0.937
same,normalized growth,"locus YER110C, stronger effect = lower value",0.968
same,normalized growth,"locus YER111C, strain swi4, stronger effect = lower value",0.934
same,normalized growth,"locus YER155C, strain BEM2 (second series), stronger effect = lower value",0.808 (active)
same,normalized growth,"locus YER155C, strain BEM2, stronger effect = lower value",0.987
same,normalized growth,"locus YER167W, strain BCK2, stronger effect = lower value",1
same,normalized growth,"locus YFR010W, strain ubp6, stronger effect = lower value",0.942
same,normalized growth,"locus YGL078C, strain dbp3, stronger effect = lower value",0.965
same,normalized growth,"locus YGL086W, strain mad1, stronger effect = lower value",1
same,normalized growth,"locus YGL167C, strain pmr1, stronger effect = lower value",0.936
same,normalized growth,"locus YGL173C, strain kem1, stronger effect = lower value",0.946
same,normalized growth,"locus YGL227W, strain vid30, stronger effect = lower value",0.957
same,normalized growth,"locus YGL240W, strain doc1, stronger effect = lower value",0.931
same,normalized growth,"locus YGL248W, strain PDE1, stronger effect = lower value",0.995
same,normalized growth,"locus YGL253W, strain hxk2, stronger effect = lower value",0.962
same,normalized growth,"locus YGR078C, strain PAC10, stronger effect = lower value",0.985
same,normalized growth,"locus YGR135W, strain pre9, stronger effect = lower value",0.965
same,normalized growth,"locus YGR229C, strain SMI1, stronger effect = lower value",1.01
same,normalized growth,"locus YGR252W, strain gcn5, stronger effect = lower value",1.03
same,normalized growth,"locus YHR013C, strain ard1, stronger effect = lower value",1.05
same,normalized growth,"locus YHR027C, strain rpn1, stronger effect = lower value",0.964
same,normalized growth,[1],0.996
same,normalized growth,"locus YHR079C, strain IRE1 (second series), stronger effect = lower value",0.988
same,normalized growth,"locus YHR094C, strain hxt1, stronger effect = lower value",0.983
same,normalized growth,"locus YHR129C, strain ARP1, stronger effect = lower value",0.985
same,normalized growth,"locus YHR142W, strain chs7, stronger effect = lower value",0.869 (active)
same,normalized growth,"locus YHR200W, strain rpn10, stronger effect = lower value",0.96
same,normalized growth,"locus YIL066C, strain RNR3, stronger effect = lower value",0.991
same,normalized growth,"locus YIL073C, strain SPO22, stronger effect = lower value",0.967
same,normalized growth,"locus YIL125W, strain kgd1, stronger effect = lower value",1
same,normalized growth,"locus YIR030C, strain dcg1, stronger effect = lower value",0.973
same,normalized growth,"locus YJL092W, strain hpr5, stronger effect = lower value",0.964
same,normalized growth,"locus YJL095W, strain BCK1 (second series), stronger effect = lower value",0.962
same,normalized growth,[2],0.962
same,normalized growth,"locus YJL115W, strain asf1, stronger effect = lower value",0.971
same,normalized growth,"locus YJL129C, strain trk1, stronger effect = lower value",0.901
same,normalized growth,"locus YJL134W, strain LCB3, stronger effect = lower value",0.989
same,normalized growth,"locus YJL154C, strain vps35, stronger effect = lower value",0.977
same,normalized growth,"locus YJL164C, strain tpk1, stronger effect = lower value",0.946
same,normalized growth,"locus YJL166W, strain qcr8, stronger effect = lower value",0.956
same,normalized growth,"locus YJL168C, strain set2, stronger effect = lower value",0.976
same,normalized growth,"locus YJL187C, strain SWE1 (second series), stronger effect = lower value",0.97
same,normalized growth,"locus YJL187C, strain SWE1, stronger effect = lower value",0.935
same,normalized growth,"locus YJR043C, strain POL32, stronger effect = lower value",1.05
same,normalized growth,"locus YKL009W, strain mrt4, stronger effect = lower value",0.954
same,normalized growth,"locus YKL068W, stronger effect = lower value",0.985
same,normalized growth,"locus YKL085W, strain MDH1 (second series), stronger effect = lower value",0.984
same,normalized growth,"locus YKL085W, strain MDH1, stronger effect = lower value",0.984
same,normalized growth,"locus YKL160W, strain elf1, stronger effect = lower value",0.908
same,normalized growth,"locus YKL190W, strain CNB1, stronger effect = lower value",0.993
same,normalized growth,"locus YKR001C, strain vps1, stronger effect = lower value",0.949
same,normalized growth,"locus YKR026C, strain gcn3, stronger effect = lower value",0.96
same,normalized growth,"locus YKR091W, strain srl3, stronger effect = lower value",0.96
same,normalized growth,"locus YLL001W, strain dnm1, stronger effect = lower value",0.944
same,normalized growth,"locus YLL026W, stronger effect = lower value",0.962
same,normalized growth,"locus YLL041C, strain sdh2, stronger effect = lower value",0.971
same,normalized growth,"locus YLR027C, strain aat2, stronger effect = lower value",0.962
same,normalized growth,"locus YLR039C, strain RIC1, stronger effect = lower value",0.919
same,normalized growth,"locus YLR058C, strain SHM2, stronger effect = lower value",0.982
same,normalized growth,"locus YLR102C, strain apc9, stronger effect = lower value",0.982
same,normalized growth,"locus YLR221C, strain rsa3, stronger effect = lower value",0.977
same,normalized growth,"locus YLR258W, strain gsy2, stronger effect = lower value",0.965
same,normalized growth,"locus YLR262C, strain YPT6 (second series), stronger effect = lower value",0.507 (active)
same,normalized growth,"locus YLR268W, strain sec22, stronger effect = lower value",1
same,normalized growth,"locus YLR320W, strain mms22, stronger effect = lower value",0.853 (active)
same,normalized growth,"locus YLR330W, strain CHS5, stronger effect = lower value",0.993
same,normalized growth,"locus YLR342W, strain FKS1, stronger effect = lower value",0.962
same,normalized growth,"locus YLR357W, strain rsc2, stronger effect = lower value",1
same,normalized growth,"locus YLR370C, strain arc18, stronger effect = lower value",0.971
same,normalized growth,"locus YLR371W, strain rom2, stronger effect = lower value",0.983
same,normalized growth,"locus YLR384C, strain iki3, stronger effect = lower value",0.942
same,normalized growth,"locus YLR418C, strain cdc73, stronger effect = lower value",0.925
same,normalized growth,"locus YML016C, strain PPZ1, stronger effect = lower value",0.982
same,normalized growth,"locus YML032C, strain rad52, stronger effect = lower value",0.987
same,normalized growth,"locus YML120C, strain ndi1, stronger effect = lower value",0.949
same,normalized growth,"locus YML124C, strain tub3, stronger effect = lower value",0.98
same,normalized growth,"locus YMR058W, strain fet3, stronger effect = lower value",0.928
same,normalized growth,"locus YMR078C, strain ctf18, stronger effect = lower value",0.989
same,normalized growth,"locus YMR125W, strain sto1, stronger effect = lower value",0.951
same,normalized growth,"locus YMR129W, stronger effect = lower value",0.958
same,normalized growth,"locus YMR205C, strain PFK2, stronger effect = lower value",0.896
same,normalized growth,"locus YMR223W, strain ubp8, stronger effect = lower value",0.97
same,normalized growth,"locus YMR231W, strain pep5, stronger effect = lower value",0.933
same,normalized growth,"locus YMR263W, strain SAP30, stronger effect = lower value",0.965
same,normalized growth,"locus YMR307W, strain GAS1, stronger effect = lower value",1.05
same,normalized growth,"locus YNL067W, strain RPL9B, stronger effect = lower value",0.978
same,normalized growth,"locus YNL071W, strain lat1, stronger effect = lower value",0.938
same,normalized growth,"locus YNL209W, strain ssb2, stronger effect = lower value",0.96
same,normalized growth,"locus YNL233W, strain BNI4, stronger effect = lower value",0.941
same,normalized growth,"locus YNL248C, strain rpa49, stronger effect = lower value",0.929
same,normalized growth,"locus YNL250W, strain rad50, stronger effect = lower value",0.976
same,normalized growth,"locus YNL271C, strain bni1, stronger effect = lower value",0.982
same,normalized growth,"locus YNL298W, strain CLA4, stronger effect = lower value",0.983
same,normalized growth,"locus YNL307C, strain MCK1, stronger effect = lower value",0.956
same,normalized growth,"locus YNL322C, strain KRE1 (second series), stronger effect = lower value",0.971
same,normalized growth,"locus YNL322C, strain KRE1, stronger effect = lower value",1.01
same,normalized growth,"locus YNR049C, strain mso1, stronger effect = lower value",0.969
same,normalized growth,"locus YNR052C, strain pop2, stronger effect = lower value",0.978
same,normalized growth,"locus YOL006C, strain TOP1, stronger effect = lower value",1.09
same,normalized growth,"locus YOL012C, strain htz1",0.94
same,normalized growth,"locus YOL147C, strain pex11, stronger effect = lower value",0.99
same,normalized growth,"locus YOR001W, strain rrp6, stronger effect = lower value",0.909
same,normalized growth,"locus YOR061W, strain CKA2, stronger effect = lower value",1.02
same,normalized growth,"locus YOR069W, strain VPS5, stronger effect = lower value",0.98
same,normalized growth,"locus YOR070C, strain gyp1, stronger effect = lower value",0.961
same,normalized growth,"locus YOR080W, strain dia2, stronger effect = lower value",0.972
same,normalized growth,"locus YOR083W, strain WHI5, stronger effect = lower value",0.919
same,normalized growth,"locus YOR106W, strain vam3, stronger effect = lower value",0.869
same,normalized growth,"locus YOR136W, strain idh2, stronger effect = lower value",0.981
same,normalized growth,"locus YOR144C, strain elg1, stronger effect = lower value",0.982
same,normalized growth,"locus YOR184W, strain ser1, stronger effect = lower value",1.04
same,normalized growth,"locus YOR265W, strain rbl2, stronger effect = lower value",0.964
same,normalized growth,"locus YOR270C, strain vph1, stronger effect = lower value",0.729 (active)
same,normalized growth,"locus YOR290C, strain snf2, stronger effect = lower value",0.898
same,normalized growth,"locus YOR316C, strain cot1, stronger effect = lower value",0.969
same,normalized growth,"locus YPL051W, strain arl3, stronger effect = lower value",0.859 (active)
same,normalized growth,"locus YPL078C, strain atp4, stronger effect = lower value",0.942
same,normalized growth,"locus YPL106C, strain sse1, stronger effect = lower value",0.942
same,normalized growth,"locus YPL240C, strain hsp82, stronger effect = lower value",0.959
same,normalized growth,"locus YPL241C, strain CIN2, stronger effect = lower value",0.998
same,normalized growth,"locus YPR119W, strain clb2, stronger effect = lower value",0.995
same,normalized growth,"locus YPR141C, strain kar3, stronger effect = lower value",0.987
same,normalized growth,"locus YPR163C, strain tif3, stronger effect = lower value",0.992
same,normalized growth,"locus YPR167C, strain met16, stronger effect = lower value",0.979
same,normalized growth,"strain wtn01, stronger effect = lower value",1.01
COc1cc2oc3cc(OC)c(OC)c(CC=C(C)C)c3c(=O)c2c(O)c1CC=C(C)C,normalized growth,[1],0.981
same,normalized growth,"locus YHR079C, strain IRE1, stronger effect = lower value",0.988
same,normalized growth,[2],0.971
same,normalized growth,"locus YJR066W, strain TOR1, stronger effect = lower value",0.934
same,normalized growth,"locus YLR113W, strain HOG1, stronger effect = lower value",0.958
same,normalized growth,"locus YNL183C, strain NPR1, stronger effect = lower value",0.919
same,normalized growth,"locus YOR231W, strain MKK1, stronger effect = lower value",0.981
same,normalized growth,"locus YPL256C, strain CLN2, stronger effect = lower value",0.992
